The source of these data is PubChem BioAssay.

The nature of experiment [1]: small molecules captured by biotinylated probe aFSTL3 – biochemical, small-molecule microarray, fluorescence 635/667, stem cell growth factor project, primary screen (AID 1064).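 Also: measures binding of the biotinylated anti-FSTL3 antibody to printed compounds.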 The settings on record: higher = more signal.
A short description of experiment [2]: binders from COS7 lysate, DM2A8 probe, primary screen, torsin A project, cell lysate, small-molecule microarray, fluorescence 635/667 (AID 1065). The settings on record: higher = more signal, COS7 lysate expressing mutant human TOR1A.
Experiment [3] is described as follows: small molecules captured by biotinylated probe aFGF2 – biochemical, small-molecule microarray, fluorescence 635/667, stem cell growth factor project, primary screen (AID 1067).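 Also: measures binding of biotinylated aFGF2 protein to printed compounds on slides; z-score merges feature fluorescence and signal-to-noise across triplicate slides.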 The conditions noted are these: higher = more signal.
Experiment [4] in a line: small molecules captured by biotinylated probe aFGF10 – biochemical, small-molecule microarray, fluorescence 635/667, stem cell growth factor project, primary screen (AID 1071).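 Also: score merges 667 nm spot intensity and signal to noise from triplicate slides.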 The conditions noted are these: higher = more signal.
Experiment [5] concerns the target Neurogenic locus notch homolog protein 2 (Homo sapiens) (UniProt Q04721). The experiment can be described thus: small molecules binding Notch2 protein – biochemical, small-molecule microarray, 635 nm fluorescence, stem cell growth factors, primary screen (AID 1073). The settings on record: higher = more signal.
The target in experiment [6] is Pro-neuregulin-1, membrane-bound isoform (Homo sapiens) (UniProt Q02297). As to the kind of experiment: small molecules binding neuregulin-1 protein – biochemical, small-molecule microarray, fluorescence 635/667, psychiatric disease protein project, primary screen (AID 1075).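 Also: score combines 667 nm spot fluorescence with signal to noise.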 The settings on record: NRG1 binding, 635 nm fluorescence, higher = more signal.
Sequence of Pro-neuregulin-1, membrane-bound isoform (Homo sapiens) (Q02297 whole entry, looked up, the tested form may be a part, canonical isoform): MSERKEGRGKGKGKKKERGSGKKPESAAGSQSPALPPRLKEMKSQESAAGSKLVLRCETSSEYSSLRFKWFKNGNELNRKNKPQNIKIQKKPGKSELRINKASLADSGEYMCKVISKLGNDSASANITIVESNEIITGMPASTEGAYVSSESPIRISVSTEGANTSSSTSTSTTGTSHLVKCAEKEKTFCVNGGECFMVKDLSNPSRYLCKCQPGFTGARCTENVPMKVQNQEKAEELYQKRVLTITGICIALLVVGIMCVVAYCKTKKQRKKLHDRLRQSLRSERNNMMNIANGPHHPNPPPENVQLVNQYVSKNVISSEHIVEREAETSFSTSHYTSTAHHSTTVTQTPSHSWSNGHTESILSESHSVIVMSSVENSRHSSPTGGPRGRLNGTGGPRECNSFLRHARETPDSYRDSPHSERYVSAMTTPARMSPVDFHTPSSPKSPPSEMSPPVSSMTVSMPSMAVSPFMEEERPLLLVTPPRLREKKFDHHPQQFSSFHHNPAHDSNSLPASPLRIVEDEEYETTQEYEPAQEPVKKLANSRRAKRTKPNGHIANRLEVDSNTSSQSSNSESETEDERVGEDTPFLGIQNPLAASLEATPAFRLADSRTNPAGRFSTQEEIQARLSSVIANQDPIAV
Experiment [7] concerns Neuregulin-1 EGF-like domain. The experiment can be described thus: small molecules binding NRG1 EGF domain – biochemical, small-molecule microarray, 635 nm fluorescence, primary screen (AID 1081).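 Also: binding of the protein to compounds printed on small-molecule microarray slides.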 The conditions noted are these: higher = more signal.
Experiment [8] is described as follows: FRG1 expression reporter modulators in myotubes – cell-based, C2C12 myotubes, firefly/Renilla luciferase, luminescence, FRG1 inhibition for FSHD, primary screen (AID 1084). The settings on record: FRG1 promoter luciferase, higher = more signal, called active from +8 up or from −8 down.
Experiment [9] is described as follows: small molecules captured by biotinylated probe aFST – biochemical, small-molecule microarray, fluorescence 635/667, stem cell growth factor project, primary screen (AID 1086).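 Also: score merges 667 nm fluorescence with signal-to-noise of each printed compound spot.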 The conditions noted are these: higher = more signal.
Experiment [10] in a line: binders of probe aHhip on microarray, primary screen, stem cell growth factor project, biochemical, small-molecule microarray, fluorescence 635/667 (AID 1087).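 Also: score merges spot fluorescence at 667nm with spot signal to noise ratio.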 The conditions noted are these: higher = more signal.
For experiment [11], the system named is PRMT1 (protein arginine N-methyltransferase 1). As to the kind of experiment: small molecules binding arginine methyltransferase PRMT1 – biochemical, small-molecule microarray, 635 nm fluorescence, primary screen (AID 1088).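 Also: binding of Prmt1 protein to compounds spotted on small-molecule microarray slides.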 The conditions noted are these: higher = more signal.
Experiment [12] is described as follows: growth effects on S. cerevisiae YJM789 – YJM789 clinical isolate, OD600, 24 h, basal, primary screen (AID 1089).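 Also: growth of clinical yeast isolate S. cerevisiae YJM 789 seeded 1000 cells per well; test concentration not given here.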 The conditions noted are these: higher = more signal, called active from +8 up or from −8 down.
Experiment [13] can be described thus: S. pombe growth modifiers, basal conditions – strain 972, OD600, 24 h, no modulator, primary screen (AID 1090).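 Also: basal condition with compound alone and no growth modifier present; test concentration not given here.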 The conditions noted are these: S. pombe 972 growth, higher = more signal, called active from +8 up or from −8 down.
The nature of experiment [14]: budding yeast growth modifiers under rapamycin – strain BY4716, OD600, 96 h, primary screen (AID 1091). Also: test concentration not given here. The settings on record: S. cerevisiae BY4716 + rapamycin, higher = more signal, called active from +8 up or from −8 down.
The target of experiment [15] is Torsin-1A-interacting protein 2 (Homo sapiens) (UniProt Q8NFQ8). As to the kind of experiment: small molecules binding lysate-expressed LULL1 – cell lysate, human LULL1 lysate, 635/667 nm fluorescence, primary screen (AID 1092).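 Also: probe is lysate of COS7 cells overexpressing human LULL1; score merges per-feature 667 nm fluorescence with signal-to-noise.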 The conditions noted are these: small-molecule microarray, hLULL1 lysate binding, 635 nm fluorescence; higher = more signal.
Sequence of Torsin-1A-interacting protein 2 (Homo sapiens) (Q8NFQ8 whole entry, looked up): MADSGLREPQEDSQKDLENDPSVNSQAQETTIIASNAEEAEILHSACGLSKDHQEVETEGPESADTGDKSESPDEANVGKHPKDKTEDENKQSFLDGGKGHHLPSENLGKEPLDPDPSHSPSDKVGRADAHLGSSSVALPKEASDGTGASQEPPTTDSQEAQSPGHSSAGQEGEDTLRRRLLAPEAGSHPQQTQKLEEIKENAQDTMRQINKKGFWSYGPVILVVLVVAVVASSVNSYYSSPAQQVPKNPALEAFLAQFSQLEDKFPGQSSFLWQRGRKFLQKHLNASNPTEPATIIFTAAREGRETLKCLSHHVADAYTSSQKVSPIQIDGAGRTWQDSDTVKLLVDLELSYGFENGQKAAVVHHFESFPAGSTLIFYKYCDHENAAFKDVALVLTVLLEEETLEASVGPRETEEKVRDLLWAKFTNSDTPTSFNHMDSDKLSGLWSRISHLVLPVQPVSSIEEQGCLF
The nature of experiment [16]: optical density change of DRC41 E. coli – strain DRC41, OD650, 24 h, E. coli filamentation project, primary screen (AID 1093).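 Also: MC1000 strain lacking acrAB efflux and sulA so SOS filamentation is blocked; test concentration not given here.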 The conditions noted are these: E. coli DRC41 growth, higher = more signal, called active from +8 up or from −8 down.
Experiment [17] is described as follows: probe aLefty2 binding to arrayed compounds – biochemical, biotinylated probe, 635/667 nm fluorescence, primary screen (AID 1094).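 Also: score merges spot fluorescence near 667 nm with spot signal-to-noise ratio.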 The settings on record: small-molecule microarray, higher = more signal.
The test system of experiment [18] is Noggin (protein binding on small-molecule microarray). As to the kind of experiment: small molecules binding Noggin protein – biochemical, 635/667 nm fluorescence, primary screen (AID 1095).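 Also: score merges 667 nm feature fluorescence with signal to noise over triplicate slides.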 The settings on record: 635 nm fluorescence, higher = more signal.
For experiment [19], the target named is Neurogenic locus notch homolog protein 3 (Homo sapiens) (UniProt Q9UM47). As to the kind of experiment: small molecules binding NOTCH3 protein – biochemical, 635/667 nm fluorescence, primary screen (AID 1096). The settings on record: small-molecule microarray, 635 nm fluorescence, higher = more signal.
Experiment [20] can be described thus: probe aEGFR binding to arrayed compounds – biochemical, biotinylated probe, 635/667 nm fluorescence, primary screen (AID 1097).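 Also: probe is a biotinylated anti-EGFR antibody binding compounds printed on slides; score combines fluorescence near 667 nm and signal to noise of each spot.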 The conditions noted are these: small-molecule microarray, higher = more signal.

Activity calls are given as the source filed them.

Sequence of Neurogenic locus notch homolog protein 2 (Homo sapiens) (Q04721 whole entry, looked up, canonical isoform): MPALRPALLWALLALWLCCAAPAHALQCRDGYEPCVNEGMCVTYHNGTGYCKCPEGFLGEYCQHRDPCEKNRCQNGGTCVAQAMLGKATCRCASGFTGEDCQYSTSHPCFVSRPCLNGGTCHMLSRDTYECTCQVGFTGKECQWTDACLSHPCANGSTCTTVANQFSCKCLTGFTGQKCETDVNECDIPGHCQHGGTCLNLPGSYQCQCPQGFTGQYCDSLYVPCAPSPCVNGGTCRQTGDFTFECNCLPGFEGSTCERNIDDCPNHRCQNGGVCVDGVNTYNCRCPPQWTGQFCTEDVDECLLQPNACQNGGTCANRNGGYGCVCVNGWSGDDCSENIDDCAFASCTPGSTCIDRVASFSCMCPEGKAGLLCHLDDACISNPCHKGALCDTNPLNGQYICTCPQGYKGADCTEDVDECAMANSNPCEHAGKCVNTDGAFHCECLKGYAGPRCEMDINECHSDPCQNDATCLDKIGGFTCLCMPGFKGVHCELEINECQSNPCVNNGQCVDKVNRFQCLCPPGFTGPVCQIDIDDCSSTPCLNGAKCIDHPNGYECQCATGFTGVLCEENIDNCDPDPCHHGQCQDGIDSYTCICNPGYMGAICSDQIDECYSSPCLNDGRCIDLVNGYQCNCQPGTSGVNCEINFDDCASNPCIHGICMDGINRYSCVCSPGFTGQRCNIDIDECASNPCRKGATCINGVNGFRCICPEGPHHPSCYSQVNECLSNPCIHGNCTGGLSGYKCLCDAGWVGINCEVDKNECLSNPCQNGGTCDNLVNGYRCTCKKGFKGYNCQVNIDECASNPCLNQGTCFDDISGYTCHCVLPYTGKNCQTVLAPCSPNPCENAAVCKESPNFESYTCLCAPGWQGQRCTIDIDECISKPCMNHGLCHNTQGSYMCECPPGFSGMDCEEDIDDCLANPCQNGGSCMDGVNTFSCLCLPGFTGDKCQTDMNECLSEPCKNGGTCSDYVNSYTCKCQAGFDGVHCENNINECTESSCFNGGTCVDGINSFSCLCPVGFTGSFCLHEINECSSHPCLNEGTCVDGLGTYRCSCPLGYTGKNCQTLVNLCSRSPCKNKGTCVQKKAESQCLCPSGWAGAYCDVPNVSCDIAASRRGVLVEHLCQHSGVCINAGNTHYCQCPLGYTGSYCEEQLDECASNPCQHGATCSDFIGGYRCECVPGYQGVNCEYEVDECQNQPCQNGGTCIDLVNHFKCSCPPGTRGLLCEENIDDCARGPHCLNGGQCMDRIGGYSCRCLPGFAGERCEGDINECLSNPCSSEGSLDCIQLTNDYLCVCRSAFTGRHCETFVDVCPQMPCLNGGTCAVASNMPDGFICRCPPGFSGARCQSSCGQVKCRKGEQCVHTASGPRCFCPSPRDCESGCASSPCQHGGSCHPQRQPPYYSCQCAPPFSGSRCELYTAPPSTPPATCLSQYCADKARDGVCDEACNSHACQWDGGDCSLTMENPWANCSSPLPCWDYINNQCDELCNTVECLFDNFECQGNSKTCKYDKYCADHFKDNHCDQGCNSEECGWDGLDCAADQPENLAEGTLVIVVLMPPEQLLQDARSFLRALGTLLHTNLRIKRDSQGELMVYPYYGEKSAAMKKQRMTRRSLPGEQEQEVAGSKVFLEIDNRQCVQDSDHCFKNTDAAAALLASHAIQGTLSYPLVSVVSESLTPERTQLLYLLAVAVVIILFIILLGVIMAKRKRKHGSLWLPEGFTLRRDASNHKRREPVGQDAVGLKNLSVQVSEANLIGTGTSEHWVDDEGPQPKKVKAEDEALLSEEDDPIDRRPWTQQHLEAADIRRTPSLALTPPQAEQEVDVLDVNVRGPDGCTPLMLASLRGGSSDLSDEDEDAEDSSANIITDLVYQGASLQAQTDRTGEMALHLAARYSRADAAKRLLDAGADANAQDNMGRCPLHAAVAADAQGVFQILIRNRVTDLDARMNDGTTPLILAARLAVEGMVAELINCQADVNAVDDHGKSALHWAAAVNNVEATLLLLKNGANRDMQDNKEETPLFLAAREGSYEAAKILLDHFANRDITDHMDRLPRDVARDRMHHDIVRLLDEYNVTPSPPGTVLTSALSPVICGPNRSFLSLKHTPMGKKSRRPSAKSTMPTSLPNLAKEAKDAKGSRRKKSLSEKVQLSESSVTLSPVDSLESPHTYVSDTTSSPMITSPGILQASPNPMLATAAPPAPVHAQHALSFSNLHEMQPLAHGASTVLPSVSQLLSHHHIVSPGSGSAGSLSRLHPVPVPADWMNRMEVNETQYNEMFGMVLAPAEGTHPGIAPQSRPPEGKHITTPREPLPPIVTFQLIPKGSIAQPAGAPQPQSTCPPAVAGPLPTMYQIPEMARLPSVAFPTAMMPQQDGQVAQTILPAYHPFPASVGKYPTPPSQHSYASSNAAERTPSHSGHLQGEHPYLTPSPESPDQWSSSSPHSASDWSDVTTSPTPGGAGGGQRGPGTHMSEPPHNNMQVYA

On to `CCCCC(=C=CC[C@H](O)c1ccc(OCCO)cc1)C[C@H](O)c1cc(Cl)cc(Cl)c1O`, for which the composite z-score in [1] is -0.268; in experiment [2] it was 0.092; in experiment [3], -0.186; in experiment [4] it was 0.214; in experiment [5], 0.323; in experiment [6] it was 1.05. The composite z-score is 0.965 in [7]; 0.236 in [9]; -0.264 in experiment [10]; 1.18 in experiment [11]; 1.54 in [15]; -0.192 in [17]. The composite z-score was 0.563 in experiment [18], 0.62 in experiment [19] and -0.183 in experiment [20]. The z-score in [8] was -2 (inactive); in experiment [12], 0.294 (inactive); in experiment [13], -3.5 (inactive); in experiment [14] it was -0.15 (inactive); in [16] it was 0.0374 (inactive).

Consider `CN(C)CCCC[C@@H]1NC(=O)[C@@H]2C[C@H](C(=O)O)[C@H](c3cccc(OCCO)c3)N2C1=O`, for which the composite z-score in experiment [1] is 0.119; in [2], -0.326; in [3], -0.186; in experiment [4] it was -0.392; in experiment [5] it was -0.561; in experiment [6], -0.579. In addition, the composite z-score in experiment [7] was -0.106; in experiment [9], -0.124; in [10], -0.175; in experiment [11], 0.212; in experiment [15], 1.31; in experiment [17], -0.036. Besides, the results for the composite z-score in [18], in [19] and in [20] were -0.0355, -0.0905 and -0.203, respectively. For the same molecule, the z-score was 1.3 (inactive) in experiment [8]; 0.15 (inactive) in [12]; -0.595 (inactive) in [13]; -0.273 (inactive) in experiment [14]; 0.802 (inactive) in experiment [16].

`COCCOC(=O)N1C(=O)[C@@]2(c3cc(C#CCNC(N)=O)ccc31)[C@H](c1ccc(O)cc1)N1[C@H](c3ccccc3)[C@H](c3ccccc3)OC(=O)[C@H]1[C@@H]2C(=O)N1CCN(c2ncccn2)CC1`: the composite z-score in experiment [1] was -0.487; in experiment [2], 0.594; in experiment [3], 0.0762; in [4] it was 0.661; in experiment [5] it was 0.629; in experiment [6] it was 1.19. In addition, the composite z-score in experiment [7] is 1.1; in experiment [9], 0.34; in [10] it was -0.218; in experiment [11], 1.42; in [15], 3; in experiment [17], 0.24. Also, the values for the composite z-score in experiment [18], in experiment [19] and in [20] were 0.96, 1.15 and 0.187, respectively. Also, the z-score in experiment [8] was -0.523 (inactive); in [12], 1.74 (inactive); in experiment [13], 1.94 (inactive); in [14] it was 4.35 (inactive); in experiment [16], -0.561 (inactive).

`CO[C@H]1O[C@H](CO)[C@@H](OC(=O)CCc2ccccc2)[C@H](OC(=O)c2cc3ccccc3[nH]2)[C@H]1OC(=O)c1cc2ccccc2[nH]1`: the composite z-score in experiment [1] was -0.262; in experiment [2] it was 0.489; in [3], -0.0321; in [4], 0.72; in [5], 1.15; in experiment [6] it was 1.21. Moreover, the composite z-score in experiment [7] is 1.02; in [9] it was 0.29; in experiment [10], 0.0596; in [11], 1.38; in [15] it was 2.74; in [17], -0.0468. Also, the composite z-score in [18] is 0.565; in experiment [19], 1.07; in experiment [20] it was -0.0662. For the same molecule, the z-score is -0.3 (inactive) in experiment [8]; -0.583 (inactive) in [12]; -0.0932 (inactive) in experiment [13]; 20 (active) in experiment [14]; 1.5 (inactive) in experiment [16].

With `Cc1ccc(S[C@]2(C(=O)NC(C)C)CC(=O)N(Cc3ccccc3Cl)[C@@H]2c2ccc(CO)cc2)cc1`, the composite z-score in [1] is 0.827; in experiment [2], -1.59; in [3], -0.0474; in experiment [4], -0.519; in experiment [5] it was -0.266; in experiment [6], 1.03. In addition, the composite z-score was 1.37 in [7]; -0.519 in experiment [9]; -0.169 in experiment [10]; -0.577 in [11]; 2.06 in [15]; 0.0425 in experiment [17]. In addition, the composite z-score is -0.82 in experiment [18], -0.452 in experiment [19] and -0.227 in [20]. The z-score was -3.34 (inactive) in experiment [8]; -0.651 (inactive) in experiment [12]; -1.13 (inactive) in experiment [13]; -0.072 (inactive) in experiment [14]; -1.29 (inactive) in experiment [16].
